According to PubChem BioAssay (NCI):
This is part of a sample that, as a whole, favours compounds with a hit. Of some 83,000 tested, about 20% had one in any assay.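 Treatment: one concentration, 48 hours, 96-well format. Scoring: percent growth, with anything below 10 considered active.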 Unmarked numbers belong to inactive results. Active and inactive are the calls of the source.

These compounds were tested on HL-60(TB) leukemia (assay: NCI-60 one-dose screen, 48 h (100 = growth as untreated, 0 = no growth, -100 = all killed)). Details: 10 µM unless noted.

| SMILES | growth |
| --- | --- |
| COc1ccc2nc3cc(Cl)ccc3c(N3CCN(c4ccnc(Nc5ccc(F)cc5)n4)CC3)c2c1 | 52.5% |
| C=C1C(=O)O[C@H]2[C@H]1CC/C(Cn1cc(-c3cccc(Cl)c3)nn1)=C\CC[C@@]1(C)O[C@@H]21 | -24.9% (active) |
| O=c1cc(NC2CCN(CCCc3ccccc3)CC2)c2cc(Cl)ccc2o1 | -7.02% (active) |
| N#Cc1nn(-c2ccccn2)c(N)c1C#N | 96.1% |
| COc1cc(C2CC(c3ccc(Nc4nc(Nc5ccc(F)cc5)nc(Nc5ccc(Cl)cc5)n4)cc3)=NN2C(C)=O)cc(OC)c1OC (stereo not given) | 35.2% |
| O=c1c2cc(F)ccc2sc2c(NCCCNCCO)nc3ccccc3c12 | 6.49% (active) |
| C=CCn1cc(-c2nc3ccccc3s2)c2cc(-c3ccc4c5c(cccc35)C(=O)N(CCO)C4=O)ccc21 | 101% |
| COc1ccc(C2=Nc3c/c(=C\c4c(O)[nH]c5cc(Cl)ccc45)ccc3=N2)cc1 | 12.4% |
| Cc1ccc(NC(=O)c2nc(S(C)(=O)=O)oc2-c2ccc(F)cc2)cc1Nc1ccc2ncn(C)c(=O)c2c1 | 46.5% |
| COCCn1cc(-c2nc(-c3cn(CCOC)c4ncccc34)cs2)c2ccccc21 | 114% |
| c1ccc(Cn2cc3c(c2)-c2nc(Nc4ccccc4)ncc2CC3)cc1 | 79.4% [100 µM] |
| CCn1cc2c(cc1=O)-c1nc3ccccc3c3ccnc(c13)C2=O | 93.9% |
| N#Cc1ccc(NC2c3ccccc3CC2O)cc1 (stereo not given) | 78.7% |
| COc1ccc(/C=C(/C(=O)N2CCNCC2)c2cc(OC)c(OC)c(OC)c2)cc1O | -37.7% (active) |
| Clc1cc(Cl)cc(Nc2ccc3c(OCCCN4CCOCC4)cccc3n2)c1 | 50.5% |
| COc1cc2c3c(n([C@H]4CCOC4)c(=O)c2cc1OC)-c1cc2c(cc1C3=O)OCO2 | 25% |
| Cc1cc(C)cc(NC(=O)Cn2nncc2CN2C(=O)CSC2=O)c1 | 97.9% |
| COc1ccc(-c2cc(-c3cc(OC)ccc3OC)nc(SCC(C)=O)c2C#N)cc1 | 86.3% |
| Cc1nc2ccccc2c(/C=C/c2ccc(C(F)(F)F)cc2)c1C(=O)/C=C/c1ccccc1 | -19% (active) |
| CC(=O)n1c2ccccc2c2ccccc21 | 104% |

| SMILES | growth |
| --- | --- |
| COc1cc2nccc(Oc3ccc(NC(=O)C4(C(=O)Nc5ccc(F)cc5)CC4)cc3)c2cc1Oc1ccc(N)cn1 | 22.9% |
| O=C(Oc1ccccc1[N+](=O)[O-])C1CCCN1C(=O)OCc1ccccc1 (stereo not given) | 58.9% |
| Cc1cccc(NC(=O)[C@@H]2c3ccccc3C(=O)N(c3ccc(Cl)cc3)[C@H]2c2ccc(Cl)cc2)n1 | 36.2% |
| CCOc1ccc(-c2cnnn2-c2nonc2-n2cccc2)cc1 | -23.8% (active) |
| COc1ccccc1/C=N/NC1=NC2C(N1)N(C)C(=O)N2C (stereo not given) | 107% |
| Cc1ccnc2c(OCc3ccccc3)cccc12 | 111% |
| Cc1cccc(C[C@H](NC(=O)Nc2ccc(Cl)cc2F)C(=O)N[C@@H]2C(=O)N3C[C@H](OC(=O)CCN(C)C)C[C@H]3C(=O)N3CCCC[C@H]3C(=O)N[C@@H](C)C(=O)N3C[C@H](C)C[C@H]3C(=O)O[C@H]2C)c1 | 16.3% |
| CCOC(=O)/C=C/c1ccc([N+](=O)[O-])o1 | -4.64% (active) |
| O=C(C[n+]1ccccc1Cl)c1ccc2c(c1)CCCC2 | 79.2% |
| O=C1Nc2ccc(Cl)cc2/C1=C/c1cccs1 | 98% |
| COc1cc(C2NN=C3c4ccccc4CCC32)cc(OC)c1OC (stereo not given) | 74.1% |
| CCOC(OCC)c1cnc2nc(NC(C)=O)[nH]c(=O)c2n1 | 123% |
| CC(=O)N[C@H](C(=O)N[C@@H](CCCNC(=N)N)C(=O)N[C@@H](CCCCN)C(=O)N[C@@H](CCCNC(=N)N)C(=O)NC(C(=O)N[C@@H](CC(C)C)C(=O)N[C@@H](CCCNC(=N)N)C(=O)N[C@@]1(C)CCC/C=C\CCC[C@@](C)(C(=O)N[C@@H](CCCNC(=N)N)C(=O)N[C@@H](CCC(=O)O)C(=O)N[C@@H](CC(C)C)C(=O)N[C@H](C(=O)N[C@@H](CCC(=O)O)C(N)=O)C(C)C)NC(=O)[C@H](CCC(N)=O)NC(=O)[C@H](CC(C)C)NC(=O)[C@H](CC(C)C)NC1=O)[C@@H](C)O)C(C)C (stereo not given in full) | -41% (active) |
| CCC(=O)N1C/C(=C/c2ccc(OC)cc2)C(=O)/C(=C/c2ccc(OC)cc2)C1 | 25.1% |
| CN1CCN(c2ccc3nc(-c4[nH]ncc4Nc4ncnc5c4OCCCN5)[nH]c3c2)CC1 | -28.7% (active) |
| O=C1C(Cl)=C(NCCCN(CCCNC2=C(Cl)C(=O)c3ccccc3C2=O)C2=C(Cl)C(=O)c3ccccc3C2=O)C(=O)c2ccccc21 | 37.6% |
| Cc1c2ccncc2c(C)c2c1c1cc(CO)ccc1n2C | 19.2% |
| N#Cc1c(-c2ccccc2)cc(-c2ccc(Nc3nc(Nc4ccc(F)cc4)nc(Nc4ccc(F)cc4)n3)cc2)nc1N | 14.2% |
| CCOc1ccccc1CN1CCc2nc3cc(C(C)(C)C)[nH]n3c(=O)c2C1 | 99.4% |
| COc1cc(C2C=C(c3cccc(NC(C)=O)c3)Nc3ncnn32)cc(OC)c1OC (stereo not given) | -35.2% (active) |
